Experimental findings from PubChem BioAssay AID463173 (ICCB-Longwood Screening Facility, Harvard Medical School, 2010) are described below.

Screen size: about 52,000 compounds; about 1,700 (3.3%) were called active. The sample holds actives, similar compounds and a random draw of the others, so the mix is not that of the screen. No stated cut-off is given here; in the data, active means survival mostly below about 52% (no sharp cut-off); inactive means mostly above about 56%.

The assay deals with Wild type. Kind of assay: growth inhibition of S. aureus wild type versus tarO mutant, primary screen, teichoic acid synthesis inhibitors, RN4220, OD600 (AID 463173). The settings on record: S. aureus RN4220 wild type/DeltatarO growth, OD600, 18 h, active compounds read low, screened at 18.75 µg/mL (by protocol).
Take `COc1cccc(-c2cc(C(=O)NCc3ccccc3)no2)c1`: the survival is 85% (inactive).
Take `Fc1ccc(Nc2c(-c3ccccn3)nc3ccc(Cl)cn23)cc1`: the survival was 73% (inactive).
With `Cc1cccc2c1N(Cc1ccccc1OCCC(C)C)C(=O)C2=O`, the survival was 25% (active).
Consider `Cc1ccc(Cn2c(-c3ccccc3)nc3ccccc32)cc1`, for which the survival was 8% (active).
Regarding `COc1ccccc1N1CCN(C(=O)Cc2c(C(=O)O)c(C)cn2C)CC1`, the survival is -6% (active).
Under `CCOC(=O)c1cnc2c(C)c(Cl)ccc2c1Nc1ccc(C)cc1C` stands 140% (inactive).
On to `CCCc1nn2c(=O)cc(COC(=O)c3ccc(NC(=O)COc4ccc(F)cc4)cc3)nc2s1`, for which the survival is 10% (active).
For the compound `COC(=O)c1ccccc1NC(=O)CSc1cc(-c2ccccc2)nc(C)n1`, the survival was 92% (inactive).
Then `COc1cc(NC(=O)c2cc3c(=O)n(Cc4ccco4)ccc3nc2C)cc(OC)c1OC`, with 63% (inactive).
Under `Cc1ccccc1CN1C(=O)c2ccccc2Sc2ccc(C(=O)NC(C)c3ccccc3)cc21` (stereo unspecified) stands 81% (inactive); under `CC1CCN(CCCNC(=O)c2cc(Sc3ccc(F)cc3)nc3ccccc23)CC1`, 74% (inactive).
As to `Cc1oc2ncn(CC(C)C)c(=O)c2c1C(=O)N(CCN(C)C)Cc1ccccc1`, the survival is 99% (inactive).
Then `N#Cc1c(-n2ncnc2-c2ccccc2C(F)(F)F)sc2c1CCCCC2`, with 4% (active); and `CCOC(=O)c1c(Oc2ccc(C(C)=O)cc2)nnc(-c2ccccc2)c1-c1ccccc1`, with 92% (inactive).
On to `Cc1ccccc1COC(=O)c1nn(-c2ccccc2)nc1N`, for which the survival was -9% (active).
Then `COc1ccccc1-c1nc(SCC(=O)c2ccccc2)n[nH]1`, with 77% (inactive).
On to `COC(=O)CSc1ncc2c(n1)-c1ccccc1N(Cc1cccc(F)c1)S2(=O)=O`, for which the survival was 70% (inactive).
Under `CCc1ccc(N2CCn3c2nc2c3c(=O)n(CCCc3ccccc3)c(=O)n2C)cc1` stands 88% (inactive); under `Cn1c(=O)cc(OCC(=O)NCc2ccc(F)cc2Cl)c2ccccc21`, 117% (inactive).
Then `Cc1cccc(CSc2nnc3[nH]c(=O)cc(-c4ccccc4)n23)c1`, with 80% (inactive).
Then `CC(C)CCNC(=O)c1cc2cc(S(=O)(=O)N3CCCCC3)ccc2n1C`, with 74% (inactive); and `CCc1cccc2c(-c3ccccc3)nc(SCC(=O)Nc3ccccc3)nc12`, with 88% (inactive); and `CCc1ccc(NC(=O)CSc2nc3c(sc4ccccc43)c(=O)n2CCCOC(C)C)cc1`, with 80% (inactive).
As for `COc1ccc(CCNC(=O)c2ccc3nc(Cc4ccccc4)oc3c2)cc1OC`, the survival was 124% (inactive).
Then `CCN(C(=O)/C=C/c1cc(OC)c(OC)c(OC)c1)C1CCCCC1`, with 107% (inactive).
Regarding `CCCC(=O)Nc1cc(-c2nnc3c4ccccc4c(C)nn23)ccc1C`, the survival is 72% (inactive).
Then `COc1cccc(Cc2nc3ccccc3nc2SCC(=O)Nc2cc(OC)ccc2OC)c1`, with 60% (inactive); and `CCc1ccc(OCCn2c(C3CC(=O)N(Cc4ccc(F)cc4)C3)nc3ccccc32)cc1` (stereo unspecified), with -14% (active); and `CCCc1cc(=O)[nH]c(Nc2ccc(O)cc2C)n1`, with 110% (inactive).
Under `COC(=O)c1c(NC(=O)c2cc3nc(-c4ccc(Br)cc4)cc(C(F)(F)F)n3n2)sc2c1CCCC2` stands 82% (inactive).
Consider `COC(=O)c1ccccc1NC(=O)NCCc1c(C)nn(C)c1C`, for which the survival was 82% (inactive).
Turning to `COc1ccc(-c2noc(Cn3c(=O)c4ccccc4n(CC(=O)Nc4cccc(OC)c4)c3=O)n2)cc1`, the survival was 82% (inactive).
Under `Cc1ccccc1-c1nc(NC(=O)CSc2ncnc3sc4c(c23)CCCC4)ns1` stands 88% (inactive); under `CCCn1cnc2cc(NCc3ccc(OC)cc3OC)ccc21`, 63% (inactive).
On to `Cc1cccc(N2CCN(C(=O)Cc3c(C(=O)O)c(C)cn3C)CC2)c1C`, for which the survival was 70% (inactive).
Under `CN(C(=O)C1CCN(c2ncnc3c2nc2n3CCCCC2)CC1)c1ccccc1F` stands 60% (inactive).
Then `COc1ccc(N2CCN(CC(O)COc3ccccc3C(C)(C)C)CC2)cc1` (stereo unspecified), with -3% (active).
Turning to `COc1ccccc1CNC(=O)CSc1ncc2c(n1)-c1cc(Cl)ccc1N(Cc1ccccc1)S2(=O)=O`, the survival is 73% (inactive).
For the compound `O=S(=O)(Nc1ccc(-c2ccc(N3CCCCC3)nn2)cc1)c1ccc(OC(F)(F)F)cc1`, the survival was 72% (inactive).
Then `CS(=O)(=O)c1ccccc1-c1nnc(NC(=O)c2ccc3c(c2)OCCO3)o1`, with -6% (active); and `C#CCNC(=O)NC1CCCN(S(=O)(=O)c2ccc(C)cc2)C1` (stereo unspecified), with 112% (inactive); and `Cc1ccc(Nc2c(-c3ccccc3O)nc3cc(C)ccn23)cc1`, with 73% (inactive).
Then `Cc1ccccc1Cn1c(=O)n(CCCCC(=O)NCCc2ccccc2)c(=O)c2ccccc21`, with 103% (inactive); and `CCOC(=O)c1scc(-c2ccc(C)cc2)c1S(=O)(=O)Nc1cc(OC)ccc1OC`, with 76% (inactive).
Under `COc1ccc(S(=O)(=O)c2cc3cc(C(C)(C)C)cc(O)c3oc2=O)cc1` stands 10% (active); under `Cc1ccc(Cl)cc1-n1c(CCC(=O)O)ccc1-c1cccs1`, 64% (inactive).
`COc1ccc(Cn2c(CNS(=O)(=O)c3ccc(Cl)s3)nc3cccnc32)cc1`: the survival is 78% (inactive).
For `CC(C)N(C(=O)Cn1nnc2ccccc21)C(C(=O)NCc1ccco1)c1ccccc1` (stereo unspecified), the survival is 101% (inactive).
In the case of `Cc1cccc(Cn2c(CN3CCC(C(=O)NCCc4ccccc4)CC3)cc3ccccc32)c1`, the survival was 128% (inactive).
Under `Cc1cc(C)cc(NC(=O)c2ccc3c(c2)nnn3C2CCCC2)c1` stands 121% (inactive).
`Cn1c(=O)n(C)c2cc(N3CCOCC3)c(NS(=O)(=O)c3ccc(Br)cc3)cc21`: the survival is 82% (inactive).
In the case of `COc1ccc(C(=O)CSc2nc3cc(C(=O)NC4CCCC4)ccc3c(=O)n2CC2CCCO2)cc1` (stereo unspecified), the survival was 76% (inactive).
Consider `Cc1ccc(Nc2c(-c3ccc(N4CCOCC4)cc3)nc3c(C)cccn23)cc1`, for which the survival was 83% (inactive).
For the compound `COc1ccc(Cl)cc1-n1nnc(-c2nc(-c3ccc4c(c3)OCO4)no2)c1C`, the survival is 71% (inactive).
As to `COc1ccccc1CNC(=O)c1ccc2c(c1)N(Cc1cccc(C)c1)C(=O)c1ccccc1S2(=O)=O`, the survival is 90% (inactive).
As for `Cc1ccccc1CSc1nc2ccsc2c(=O)n1CCC(C)C`, the survival was 74% (inactive).
Consider `CNS(=O)(=O)c1cn(CC(=O)N2CCN(c3ccc(C(C)=O)cc3)CC2)cc1S(=O)(=O)NC`, for which the survival was 10% (active).
Then `O=S(=O)(Nc1cccc(-c2ccc(N3CCCCCC3)nn2)c1)c1ccc(F)cc1`, with 55% (inactive); and `O=C(Cn1cc(S(=O)(=O)Cc2ccccc2Cl)c2ccccc21)NCCc1ccccc1`, with 65% (inactive).
For `Cn1c(=O)c(=O)n(C)c2cc(N3CCCC3)c(NC(=O)c3ccccc3Cl)cc21`, the survival was 86% (inactive).
Under `COc1cc(-c2nc(-c3ccc4c(c3)[nH]c(=O)n4C)no2)cc(OC)c1OC` stands 83% (inactive); under `CCOC(=O)Cc1ccc(NC(=O)NCc2cccn2Cc2ccccc2)cc1`, -6% (active).
Under `Cc1nc(-c2ccccc2)sc1CCNS(=O)(=O)c1ccccc1` stands 69% (inactive); under `COc1cccc(-c2ccc3c(N)c(C(=O)c4ccc(F)cc4)sc3n2)c1`, 10% (active).
Then `CCn1nc(-c2ccccc2)c(-c2ccccc2)c(C(=O)Nc2ccc(NC(C)=O)cc2)c1=O`, with 88% (inactive).
Consider `Cc1c(C(=O)NCc2ccc(N(C)C)cc2)oc2c1-c1nn(Cc3cccc(Cl)c3)cc1CC2`, for which the survival is 91% (inactive).
Under `CCCCC(=O)OC1=C(C(=O)c2ccccc2)N(C)S(=O)(=O)c2ccccc21` stands 108% (inactive); under `Cc1ccc(-c2c(C(=O)N(C)Cc3ccccc3)oc(=O)c3ccccc23)cc1`, 11% (active).
As to `Cc1ccc(CNS(=O)(=O)c2ccc3[nH]c4c(c3c2)CCCC4)cc1`, the survival was 82% (inactive).
For `O=C(COc1ccccc1)Nc1ccc(C(=O)OCc2cc(=O)n3nc(C4CC4)sc3n2)cc1`, the survival is 64% (inactive).
Then `COCCn1c(SCC(=O)c2c(C)[nH]c3ccccc23)nc2cc(C(=O)NC(C)C)ccc2c1=O`, with 74% (inactive).
Under `CCOCCCn1c(SCC(=O)OCC)nc2c(sc3ccccc32)c1=O` stands 136% (inactive).
Under `Cc1ccc2nc(CSc3nnc(NC(=O)C(C)C)s3)cc(=O)n2c1` stands -3% (active); under `OCc1nc2ccccc2n1Cc1ccccc1Cl`, 111% (inactive).
On to `CC(C)c1ccc(C2=CC(c3cccc(Cl)c3)n3c(nc4ccccc43)N2)cc1` (stereo unspecified), for which the survival was 60% (inactive).
Then `Cc1cc(N(C)Cc2ccccc2)n2nc(-c3ccc(C(C)(C)C)cc3)nc2n1`, with 77% (inactive).
Then `Cc1ccc(CNC(=O)c2cc(C3CC3)nc3c2c(C)nn3-c2cccc(Cl)c2C)cc1`, with 94% (inactive).
For `Cc1cccc(C)c1-n1ncc(C(=O)NCCN2CCOCC2)c1C1CCN(C(=O)OC(C)(C)C)CC1`, the survival was 75% (inactive).
Under `CC(=O)Nc1c(C)nn(-c2ccccc2)c1N1CCC(C(=O)NCc2cccc(Cl)c2)CC1` stands 71% (inactive).
Under `CCCSc1oc(-c2cccs2)nc1S(=O)(=O)c1ccc(C)cc1` stands 39% (inactive); under `Cc1ccc(S(=O)(=O)Nc2cc3c(cc2C)n(C)c(=O)c(=O)n3C)cc1`, -4% (active); under `CCC(C)NC(=O)c1cc2cc(S(=O)(=O)N3CCCCC3)ccc2n1C` (stereo unspecified), 14% (active).
Under `CCN(Cc1ccccc1)C(c1cccnc1)c1nnnn1Cc1ccccc1` (stereo unspecified) stands 106% (inactive); under `CCn1c(SCC#N)nnc1-c1ccc(S(=O)(=O)N2CCCC2)cc1`, 100% (inactive); under `COc1ccc(C(=O)NCc2ccc3c(c2)CCN3C(=O)c2ccccc2)cc1`, 82% (inactive).
Turning to `CCCCNc1cc(N2CCN(C3CCCCC3)CC2)c2noc3c2c1C(=O)c1ccccc1-3`, the survival was -1% (active).
Then `CCc1cccc(NC(=O)Cn2c(=O)ccc3cc(S(=O)(=O)N4CCC(C)CC4)ccc32)c1`, with 129% (inactive); and `NC(=O)C1CCN(c2nc(C3CC3)nc3c2nnn3Cc2ccccc2Cl)CC1`, with 108% (inactive); and `O=C(COC(=O)CCCC1=NS(=O)(=O)c2ccccc2N1)Nc1ccc(Br)cc1`, with 81% (inactive).
In the case of `COc1ccccc1C(=O)NC(=O)Nc1ccc(-c2cc(C(F)(F)F)nn2-c2ccccc2)cc1`, the survival is 5% (active).
With `CCn1c2ccccc2c2cc(CN3CCN(Cc4ccccc4C)CC3)ccc21`, the survival is -1% (active).
Under `COc1cc(/C=C(\C#N)c2nc3ccccc3[nH]2)ccc1OCc1cccc(C(F)(F)F)c1` stands 66% (inactive); under `CC(Oc1ccccc1)C(=O)Nc1c(C(=O)Nc2cccc(F)c2)oc2ccccc12` (stereo unspecified), 57% (inactive); under `Cc1ccc(C2C=C(c3ccccc3)Nc3nc(NS(=O)(=O)c4ccccc4)nn32)cc1` (stereo unspecified), 83% (inactive).
Consider `O=C(NCc1ccc(F)cc1)c1cc(-c2ccc(Cl)cc2)n[nH]1`, for which the survival is 94% (inactive).
Take `Cc1ccc(C)c(OCc2nc3ccccc3n2C)c1`: the survival was 85% (inactive).
